Assay results reported in PubChem BioAssay (NCI).
This is part of a sample that, as a whole, favours compounds with a hit. Of some 83,000 tested, about 20% had one in any assay.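 Growth was measured after 48 h exposure to one concentration of compound in 96-well plates. Values under 10 count as active.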 Values without a mark were called inactive. Active and inactive are the calls of the source.

Tests used:
Assay in all cases: NCI-60 one-dose screen, 48 h (100 = growth as untreated, 0 = no growth, -100 = all killed)
Details in all cases: 10 µM
HCT-15 colon = test system: HCT-15 colon
HT29 colon = test system: HT29 colon
SNB-75 CNS = test system: SNB-75 CNS
SNB-19 CNS = test system: SNB-19 CNS
U251 CNS = test system: U251 CNS
PC-3 prostate = test system: PC-3 prostate
SK-MEL-5 melanoma = test system: SK-MEL-5 melanoma
UACC-62 melanoma = test system: UACC-62 melanoma
LOX IMVI melanoma = test system: LOX IMVI melanoma
SK-MEL-28 melanoma = test system: SK-MEL-28 melanoma

| SMILES | growth (HCT-15 colon) | growth (HT29 colon) | growth (SNB-75 CNS) | growth (SNB-19 CNS) | growth (U251 CNS) | growth (PC-3 prostate) | growth (SK-MEL-5 melanoma) | growth (UACC-62 melanoma) | growth (LOX IMVI melanoma) | growth (SK-MEL-28 melanoma) |
| --- | --- | --- | --- | --- | --- | --- | --- | --- | --- | --- |
| CCCc1c(CC)c(=N)c2ccccc2n1C | 10.7% | 4.71% (active) | 73.4% | 95.1% | 43.2% | 67.4% | 19.2% | -3.76% (active) | 1.08% (active) | -80.8% (active) |
| C/C(=N\NC(N)=S)C(C)(C)O | 101% | 61% | 91.2% | 106% | 88.1% | 90.1% | 101% | 103% | 95.1% | 98.5% |
| Cc1cc(=O)oc2cc(OCc3cn(CC(O)CO)nn3)ccc12 (stereo not given) | 105% | 115% | 132% | 105% | 100% | 110% | 25.5% | 97.4% | 103% | 128% |
| CCN1CCN(c2ccc(Nc3ncnc4c3nnn4CCc3cc(OC)cc(OC)c3)cc2)CC1 | 63.6% | 57.9% | 79.8% | 94% | 77.4% | 82.2% | 73.5% | 93.9% | 88.1% | 101% |
| COc1cc2c3c(cccc3c1)C(=O)N(CCN1CCCC1)C2=O | 20.1% | 0.567% (active) | 23.5% | 31.7% | 25.9% | 14.3% | -33.3% (active) | -34% (active) | -2.23% (active) | 19.1% |
| CCN(CC)CCCOC(=O)Nc1ccccc1Cl | 111% | 103% | 120% | 104% | 107% | 96.1% | 105% | 109% | 97.6% | 116% |
